The source of these data is ChEMBL document CHEMBL4513141, “CO-ADD screening of NIH (USA) - Clinical Collection” (2021).

Entries with a potency or affinity are not part of this list.

One assay relates to Staphylococcus aureus. The following applies: Concentration 20 uM; ASSAY_TEST Inhibition of Bacterial Growth; detection method Absorption (OD600); MEDIA CAMHB; plate type 384well; NBS; CORNING #3640; time 18 hr.
As a reminder, the Inhibition is the drop in the measured response relative to a control, in per cent. As to `O=C(O)COCCN1CCN(C(c2ccccc2)c2ccc(Cl)cc2)CC1` (centres undefined) [CETIRIZINE], the Inhibition was determined as 14.64%.

For the compound `CN(C)CC/C=C1/c2ccccc2COc2ccc(CC(=O)O)cc21.Cl` [OLOPATADINE HYDROCHLORIDE], the Inhibition was -18.81%.

Turning to `CC(=O)[C@@]1(O)CC[C@H]2[C@@H]3C[C@H](C)C4=CC(=O)CC[C@]4(C)[C@H]3CC[C@@]21C`, the Inhibition came to 8.66%.

Regarding `O=C1CCc2ccc(OCCCCN3CCN(c4cccc(Cl)c4Cl)CC3)cc2N1` [ARIPIPRAZOLE], the Inhibition was -0.8%.

For the compound `CC1(C)S[C@@H]2[C@H](NC(=O)[C@H](N)c3ccc(O)cc3)C(=O)N2[C@H]1C(=O)O` [AMOXICILLIN], the Inhibition stood at 15.09%.

Regarding `Cc1cccc(Nc2ccccc2C(=O)O)c1C` [MEFENAMIC ACID], the Inhibition was 15.6%.

The subject of another assay is Escherichia coli. The following applies: Concentration 20 uM; ASSAY_TEST Inhibition of Bacterial Growth; detection method Absorption (OD600); MEDIA CAMHB; plate type 384well; NBS; CORNING #3640; time 18 hr.
In the case of `C=CCc1ccc(O)c(-c2ccc(O)c(CC=C)c2)c1` [HONOKIOL], the Inhibition stood at 4.96%.

Regarding `NC(=O)N1c2ccccc2C=Cc2ccccc21` [CARBAMAZEPINE], the Inhibition is -3.33%.

As for `Cc1ccc(Cl)c(Nc2ccccc2C(=O)[O-])c1Cl.O.[Na+]` [MECLOFENAMATE SODIUM], the Inhibition turned out to be 2.5%.

For `COc1ccc2c(c1)c(CC(=O)O)c(C)n2C(=O)c1ccc(Cl)cc1.O`, the Inhibition turned out to be 7.22%.

Consider `CC(C)[N+](C)(CCOC(=O)C1c2ccccc2Oc2ccccc21)C(C)C.[Br-]` [PROPANTHELINE BROMIDE], for which the Inhibition is 4.45%.

For `Cc1[nH]cnc1CN1CCc2c(c3ccccc3n2C)C1=O.Cl` [ALOSETRON HYDROCHLORIDE], the Inhibition is reported as 9.19%.

With `COc1ccc2[nH]c([S+]([O-])Cc3ncc(C)c(OC)c3C)nc2c1` (centres undefined) [OMEPRAZOLE], the Inhibition is listed as -0.65%.

For `COC(=O)C1=C(C)NC(C)=C(C(=O)O[C@@H]2CCCN(Cc3ccccc3)C2)[C@@H]1c1cccc([N+](=O)[O-])c1.Cl`, the Inhibition is listed as -0.62%.

On to `C[C@@H]1O[C@@H](OC[C@H]2O[C@@H](Oc3c(-c4ccc(O)c(O)c4)oc4cc(O)cc(O)c4c3=O)[C@H](O)[C@@H](O)[C@@H]2O)[C@H](O)[C@H](O)[C@H]1O` [RUTIN], for which the Inhibition was found to be 2.05%.

As to `COc1cc(OC)c(C(=O)CCCN2CCCC2)c(OC)c1.Cl`, the Inhibition was 2.85%.

On to `OCCN(CCO)c1nc(N2CCCCC2)c2nc(N(CCO)CCO)nc(N3CCCCC3)c2n1` [DIPYRIDAMOLE], for which the Inhibition was 7.34%.

For the compound `CC(C)NCC(O)COc1ccc(CC(N)=O)cc1` (centres undefined) [ATENOLOL], the Inhibition is on record as 2.4%.

Regarding `CC[C@H](C)C(=O)O[C@H]1C[C@@H](C)C=C2C=C[C@H](C)[C@H](CC[C@@H]3C[C@@H](O)CC(=O)O3)[C@H]21` [LOVASTATIN], the Inhibition is recorded as 0.96%.

For `CN1CCN(CCCN2c3ccccc3Sc3ccc(C(F)(F)F)cc32)CC1.Cl.Cl` [TRIFLUOPERAZINE HYDROCHLORIDE], the Inhibition amounted to 0.85%.

As to `Cc1ccc(O)c([C@H](CCN(C(C)C)C(C)C)c2ccccc2)c1.O=C(O)C(O)C(O)C(=O)O` [TOLTERODINE TARTRATE], the Inhibition is -0.28%.

For the compound `CSc1ccc2c(c1)N(CCC1CCCCN1C)c1ccccc1S2.Cl` (centres undefined) [THIORIDAZINE HYDROCHLORIDE], the Inhibition stood at 7.48%.

For the compound `CNCC[C@H](Oc1cccc2ccccc12)c1cccs1.Cl` [DULOXETINE HYDROCHLORIDE], the Inhibition was 4.45%.

Take `COc1ccc(/C=C/C(=O)Nc2ccccc2C(=O)O)cc1OC`: the Inhibition is given as -3.33%.

For the compound `CS(=O)(=O)c1ccc(C2=C(c3ccccc3)C(=O)OC2)cc1` [ROFECOXIB], the Inhibition is given as -7.03%.

`Cc1nc2ccccn2c(=O)c1CCN1CCC(C(=O)c2ccc(F)cc2)CC1` [PIRENPERONE]: the Inhibition was determined as 7.4%.

Regarding `CCN1CCC[C@H]1CNC(=O)c1c(O)c(Cl)cc(Cl)c1OC` [RACLOPRIDE], the Inhibition is recorded as 10.63%.

With `CCN(CC)CCOc1ccc(C(=C(Cl)c2ccccc2)c2ccccc2)cc1.O=C(O)CC(O)(CC(=O)O)C(=O)O` [CLOMIPHENE CITRATE], the Inhibition is 2.4%.

As to `C#C[C@]1(O)CC[C@H]2[C@@H]3CCc4cc(O)ccc4[C@H]3CC[C@@]21C` [ETHINYL ESTRADIOL], the Inhibition was 3.7%.

With `CN(C)CCOC(c1ccc(Cl)cc1)c1ccccn1.O=C(O)/C=C\C(=O)O` (centres undefined) [CARBINOXAMINE MALEATE], the Inhibition came out at 3.54%.

Regarding `O=C(CCNNC(=O)c1ccncc1)NCc1ccccc1` [NIALAMIDE], the Inhibition was found to be 8.37%.

`CC(N)(Cc1ccc(O)c(O)c1)C(=O)O` (stereo not drawn) [METHYLDOPA (RACEMIC)]: the Inhibition was 7.2%.

For the compound `COc1ccc(OC)c(C(O)CNC(=O)CN)c1.Cl` (centres undefined) [MIDODRINE HYDROCHLORIDE], the Inhibition is listed as 4.77%.

`CC(C[N+](C)(C)C)OC(N)=O.[Cl-]` (centres undefined) [BETHANECHOL CHLORIDE]: the Inhibition is on record as -1.38%.

With `Nc1nc(O)c2ncn(CCC(CO)CO)c2n1` [PENCICLOVIR], the Inhibition is reported as 2.89%.

Consider `CC(C)C[C@H](NC(=O)[C@@H](O)[C@H](N)Cc1ccccc1)C(=O)O` [UBENIMEX], for which the Inhibition is -1.57%.

In the case of `COCC1=C(C(=O)OC(C)OC(=O)OC(C)C)N2C(=O)[C@@H](NC(=O)/C(=N\OC)c3csc(N)n3)[C@H]2SC1` (some centres undefined) [CEFPODOXIME PROXETIL], the Inhibition amounted to 5.31%.

For `O=C(O[C@H]1[C@H](Oc2ccccc2COC(=O)C2(O)C=CCCC2=O)O[C@H](CO)[C@@H](O)[C@@H]1O)c1ccccc1` (some centres undefined) [TREMULACIN], the Inhibition was determined as 0.23%.

Turning to `O=C(O)COCCN1CCN(C(c2ccccc2)c2ccc(Cl)cc2)CC1` (centres undefined) [CETIRIZINE], the Inhibition was -0.91%.

Regarding `CN(C)CC/C=C1/c2ccccc2COc2ccc(CC(=O)O)cc21.Cl` [OLOPATADINE HYDROCHLORIDE], the Inhibition stood at 1.13%.

Regarding `CC(=O)[C@@]1(O)CC[C@H]2[C@@H]3C[C@H](C)C4=CC(=O)CC[C@]4(C)[C@H]3CC[C@@]21C`, the Inhibition is on record as -5.84%.

As for `O=C1CCc2ccc(OCCCCN3CCN(c4cccc(Cl)c4Cl)CC3)cc2N1` [ARIPIPRAZOLE], the Inhibition stood at 1.89%.

Consider `CC1(C)S[C@@H]2[C@H](NC(=O)[C@H](N)c3ccc(O)cc3)C(=O)N2[C@H]1C(=O)O` [AMOXICILLIN], for which the Inhibition was found to be 7.14%.

With `Cc1cccc(Nc2ccccc2C(=O)O)c1C` [MEFENAMIC ACID], the Inhibition was 6.03%.
